Assay results as given in PubChem BioAssay AID1645856 (Buhrlage Lab, Dana-Farber Cancer Institute and Novartis …, 2021).
Out of some 47,000 compounds screened, about 510 (1.1%) were called active. No stated cut-off is given here; in the data, active means inhibition above about 30%; inactive means the rest. Shown is part of a subset that was picked to be rich in actives.

Each molecule was assayed against Ubiquitin carboxyl-terminal hydrolase 10 (Homo sapiens) (UniProt Q14694) (assay: inhibitors of human USP10 deubiquitinase (AID 1645856)). Conditions: purified USP10, Ub-rhodamine fluorescence, 60 min; at 20 µM; active compounds read high.
Ubiquitin carboxyl-terminal hydrolase 10 (Homo sapiens), sequence (Q14694 whole entry, looked up): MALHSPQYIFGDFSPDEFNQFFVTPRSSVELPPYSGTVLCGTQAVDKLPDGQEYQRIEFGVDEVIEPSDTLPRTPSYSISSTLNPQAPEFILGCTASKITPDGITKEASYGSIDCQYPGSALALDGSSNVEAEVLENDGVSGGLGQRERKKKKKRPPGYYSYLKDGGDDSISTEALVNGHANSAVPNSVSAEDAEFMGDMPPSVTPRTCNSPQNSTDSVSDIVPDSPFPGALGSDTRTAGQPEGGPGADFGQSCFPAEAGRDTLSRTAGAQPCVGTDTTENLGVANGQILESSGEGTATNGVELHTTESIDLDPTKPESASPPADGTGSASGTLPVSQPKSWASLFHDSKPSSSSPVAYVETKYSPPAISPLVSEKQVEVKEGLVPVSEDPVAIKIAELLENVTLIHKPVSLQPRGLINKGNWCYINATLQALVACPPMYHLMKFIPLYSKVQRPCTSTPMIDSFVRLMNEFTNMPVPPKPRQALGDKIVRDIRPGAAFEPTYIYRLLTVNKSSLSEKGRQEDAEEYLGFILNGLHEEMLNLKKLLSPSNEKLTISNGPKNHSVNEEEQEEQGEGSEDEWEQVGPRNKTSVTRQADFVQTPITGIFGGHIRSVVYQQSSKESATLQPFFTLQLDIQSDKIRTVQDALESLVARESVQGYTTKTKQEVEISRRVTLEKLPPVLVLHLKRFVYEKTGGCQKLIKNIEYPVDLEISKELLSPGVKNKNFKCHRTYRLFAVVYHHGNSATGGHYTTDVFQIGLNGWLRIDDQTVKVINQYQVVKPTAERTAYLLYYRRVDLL
Cn1ccnc1C(NC(=O)c1ccncc1)c1ccc(F)c(F)c1 (stereo not given) was tested, and the inhibition was -4.27% (inactive).
CCOc1nccnc1N1CCC(N(C)S(=O)(=O)C2CC2)C1 (stereo not given) was tested, and the inhibition was 1.55% (inactive).
In the case of COc1ccc(NC(=O)CC2C(=O)NCCN2C(=O)Nc2ccc(F)cc2)cc1 (stereo not given), the inhibition is reported as -0.861% (inactive).
With O=C(Nc1cccc(Cl)c1)N(Cc1ccccc1)CC1CC=CCC1 (stereo not given) the inhibition was 16.3% (inactive).
For CC(NC(=O)c1nc2n(n1)-c1ccccc1S(=O)(=O)N2)c1cc2ccccc2o1 (stereo not given), the inhibition was 36.5% (active).
O=C(NCc1ccc2c(c1)OCO2)c1cn(-c2cccc(Cl)c2)nn1 was tested, and the inhibition was 28.3% (inactive).
With COc1cccc(NC(=O)c2nn(-c3ccc(F)cc3)c(OC)cc2=O)c1 the inhibition was 0.262% (inactive).
Cc1cc(=O)n(CC(=O)NCc2ccccc2)c(N2CCCC2)n1 was tested, and the inhibition was -2.48% (inactive).
With O=C1NCCCn2cc(S(=O)(=O)NCc3ccc4c(c3)OCO4)cc21 the inhibition was -0.173% (inactive).
In the case of c1ccc(-c2ccc(NCc3ccc4c(c3)OCO4)nn2)cc1, the inhibition is reported as 3.9% (inactive).
With Cc1c(-c2nn3c(-c4ccco4)nnc3s2)cccc1[N+](=O)[O-] the inhibition was 50.9% (active).
For CC(C)Cc1cc(-c2nn3c(-c4ccccc4Cl)nnc3s2)n[nH]1, the inhibition was 13.8% (inactive).
O=C(COc1ccc2ccccc2c1)NCc1nnnn1-c1ccc(Cl)cc1 was tested, and the inhibition was 6.45% (inactive).
With Cc1ccc(CNC(=O)CC(c2ccccc2)c2ccccc2)cc1 the inhibition was 9.59% (inactive).
In the case of O=C(CNC1CCCc2ccccc21)Nc1cc(S(=O)(=O)N2CCCCC2)ccc1Cl (stereo not given), the inhibition is reported as 1.62% (inactive).
With CCOC(=O)C1CCN(C(=O)c2cnc(Nc3ccc(C)c(Cl)c3)c3ccccc23)CC1 the inhibition was 6.16% (inactive).
With Cn1c(N2CCN(C(=O)c3ccc(F)cc3)CC2)cc(=O)n(C)c1=O the inhibition was -3.62% (inactive).
In the case of COc1ccccc1C1CC(c2c(O)n(C)c(=O)n(C)c2=O)=Nc2ccccc2S1 (stereo not given), the inhibition is reported as 2.61% (inactive).
In the case of CNC(=O)C1CN(C(=O)c2ccccc2F)CC12CCCC2 (stereo not given), the inhibition is reported as -0.0522% (inactive).
COc1cc(Cl)c(C)cc1Nc1ncnc2sccc12 was tested, and the inhibition was -4.4% (inactive).
O=C(COC(=O)C(Cc1c[nH]c2ccccc12)NC(=O)c1ccccc1Cl)c1ccccc1F (stereo not given) was tested, and the inhibition was 6.57% (inactive).
In the case of Cc1ccc(NC(=O)CCC(=O)N(c2ccccc2)c2ccccc2)cc1Cl, the inhibition is reported as 11.4% (inactive).
Cc1cccc(NS(=O)(=O)c2ccc3nnc(C)n3c2)c1 was tested, and the inhibition was -2.24% (inactive).
With CCc1cccc(C)c1NC(=O)Cn1nc2ccc(C(=O)NCc3ccccc3)cn2c1=O the inhibition was 36% (active).
For CCOc1ccccc1NC(=O)Cc1cccs1, the inhibition was 1.12% (inactive).
In the case of O=C(c1ncccn1)N1CCCCC1c1ncc(Cc2cccc(F)c2)o1 (stereo not given), the inhibition is reported as 0.0694% (inactive).
In the case of O=C(NCc1cccnc1N1CCCCC1)c1nc2n(n1)-c1ccccc1S(=O)(=O)N2, the inhibition is reported as 17.3% (inactive).
Cc1ccc(C(=O)Nc2nc3c(s2)CCC3C(=O)NCc2ccncc2)cc1 (stereo not given) was tested, and the inhibition was -7.71% (inactive).
For N#Cc1ccc(NC(=O)Nc2cccn(Cc3ccccc3F)c2=O)cc1, the inhibition was 42.6% (active).
With CCN1C(=O)[C@H]2CN(CCOC)C[C@H]2C12CCN(C(=O)Nc1ccccc1)CC2 the inhibition was 0.649% (inactive).
In the case of CO[C@@H](/C(C)=C/C=C/C(C)=C/c1coc(C)n1)[C@@H](C)[C@@H]1C[C@H](O)[C@@]2(C)O[C@@H]2/C=C/[C@@H](C)[C@H](O)C[C@H](CC(=O)O)C/C=C/C(=O)O1, the inhibition is reported as -8.33% (inactive).
For COc1ccc(N2CC(c3nnc(NC(=O)CCc4ccccc4)s3)CC2=O)cc1 (stereo not given), the inhibition was 30.4% (active).
In the case of N#Cc1ccccc1OCC(=O)Nc1ccc(-c2cn3ccsc3n2)cc1, the inhibition is reported as -4.52% (inactive).
With Clc1cc2nc(N3CCN(c4ccccn4)CC3)c3nncn3c2cc1Cl the inhibition was -8.09% (inactive).
For CS(=O)(=O)N1Cc2ccccc2OC2(CCCNC2)C1 (stereo not given), the inhibition was -0.607% (inactive).
With Cc1cccc(CNC(=O)C2CCc3nc(N4CCOCC4)ncc3C2)c1 (stereo not given) the inhibition was -3.24% (inactive).
C=C1CCC2[C@](C)(CCC[C@]2(C)C(=O)OC)[C@H]1CCc1ccoc1/C=C/C(=O)O (stereo not given in full) was tested, and the inhibition was 46.4% (active).
In the case of CCCc1nc(-c2c(C)cc(C)nc2NC(=O)C2CCCCC2)no1, the inhibition is reported as -4.35% (inactive).
For CCN1CCN(Cc2nc(-c3ccc(N4CCCCC4)nc3)no2)CC1, the inhibition was 0.502% (inactive).
With Cc1c(-c2nnc(-c3ccccn3)o2)nnn1-c1ccccc1Cl the inhibition was 1.56% (inactive).
For Cc1nccc(N2CCCC2c2cnc(-c3ncc[nH]3)cn2)n1 (stereo not given), the inhibition was -5.73% (inactive).
For O=c1ccc(S(=O)(=O)N2CCOCC2)cn1Cc1ccccc1, the inhibition was -0.385% (inactive).
In the case of CCc1nnc(-c2cc(S(=O)(=O)Nc3ccccc3F)c[nH]2)o1, the inhibition is reported as -2.11% (inactive).
In the case of CCc1cccc(C)c1NC(=O)CSc1nc2c(c(=O)[nH]1)CCCC2, the inhibition is reported as 0.855% (inactive).
With CC(=O)N1CCc2cc(C(O)CN3CCN(c4ccccc4)CC3)ccc21 (stereo not given) the inhibition was 1.48% (inactive).
For CCc1nnc(CN2CCC(C3CCCCCN3C(=O)NC(C)C)CC2)o1 (stereo not given), the inhibition was -4.07% (inactive).
For COc1ccc(C(=O)Cn2nc(C)cc2C)cc1, the inhibition was -2.02% (inactive).
CCc1noc(-c2ccnc(-n3ncc(C(=O)N4CCC(C)CC4)c3C)c2)n1 was tested, and the inhibition was -0.304% (inactive).
For O=C(c1ccccn1)N1CCC(c2nc3ccccc3cc2C(=O)N2CCCC2)CC1, the inhibition was -0.709% (inactive).
In the case of Cn1c(C2CCN(C(=O)Nc3ccc4c(c3)CCC4)C2)nc2cccnc21 (stereo not given), the inhibition is reported as -0.116% (inactive).
With COc1ccccc1CN1CCC2(CC1)NC(=O)C(CC(C)C)NC2=O (stereo not given) the inhibition was 0.757% (inactive).
In the case of FC(F)(F)c1cccc(CN2CCCn3c(nc4ccccc43)C2)c1, the inhibition is reported as -0.144% (inactive).
In the case of Cn1c(SCC(N)=O)nnc1-c1cc2ccccc2o1, the inhibition is reported as -1.83% (inactive).
With O=C(c1ccccc1)c1ccc(NC2CCCc3ccccc32)c([N+](=O)[O-])c1 (stereo not given) the inhibition was -3.29% (inactive).
For COCCCn1c(C(=O)NCC(=O)OC(C)C)cc2c(=O)n3cccc(C)c3nc21, the inhibition was 3.16% (inactive).
